Structures are written as SMILES. Screen size: about 69,000 compounds; about 8,600 (12%) showed an effect of 50% or more. Only a selection was taken, and strong results are over-represented in it overall.

For the assay, the system named is Plasmodium berghei. The assay can be described thus: Screen against P. berghei liver stage (PbLuc), transformed with Luciferase, at 10uM. Format: functional, HepG2. Particulars: tested at 10 uM.
In the case of `O=C(c1ccc(Br)o1)N1CCCC(n2cncn2)C1` (stereo not given), the INHIBITION is 11.8%. As to `CC(C)N1[C@H](Cn2cncn2)C[C@@H]2CN(Cc3ccsc3)CC[C@@H]21`, the INHIBITION worked out at 47.5%.

As to `CC1(C)CC(N(Cc2ccccc2)Cc2c[nH]cn2)CC(C)(C)N1`, the INHIBITION is on record as 13.2%. Consider `c1ccc(CN2CCN(c3ccc4nncn4n3)CC2)nc1`, for which the INHIBITION was determined as 7.67%. For `O=C(NC1CCN(c2ccc(-c3ccccc3F)nn2)C1)C1CCC1` (stereo not given), the INHIBITION is recorded as 60.8%. Regarding `CCCc1n[nH]c(C2CN(Cc3nnc(C4CC4)o3)CCO2)n1` (stereo not given), the INHIBITION is 52%. The value for `CC(C)Oc1ccc(CNC(=O)NCc2ccncc2)cc1F` was 29.5%. For the compound `Cc1cccc(CN2C[C@@H]3COC[C@]3(CNC(=O)c3ccsc3)C2)n1`, the INHIBITION stood at 39.8%. With `CNC(=O)CN(C(=O)c1cc(C(C)C)no1)c1cccc(F)c1` the figure was -10.5%; with `Cc1n[nH]c(C2CN(C(=O)c3csnn3)CCO2)n1` (stereo not given), 35.1%. With `COCCCNC(=O)c1nnsc1-c1ccccc1` the figure was -6.42%; with `Cc1c(-c2cc(-c3cnn(C)c3C)n(CC(=O)NC3CC3)n2)cnn1C`, 45.4%.

For `Cc1n[nH]c(C)c1CNCC(O)c1cccc(Cl)c1` (stereo not given), the INHIBITION was 46%. The value for `CCOCc1nc2c(c(NC(CC)c3ccnn3C)n1)CCNCC2` (stereo not given) was 40.6%; that for `Cc1ccc(CN2CCn3c(COc4cccnc4)cnc3C2C)o1` (stereo not given) was 25.8%. With `Cc1nc(N(C)C)nc(C)c1NC(=O)c1ccccc1C(F)(F)F`, the INHIBITION is recorded as 46.3%.

`COCC1CCN(C(C(=O)O)c2c(F)cccc2OC(C)C)CC1` (stereo not given): the INHIBITION is given as 35.1%. Take `CCc1nc(C2CCCN2C(=O)CCn2cncn2)no1` (stereo not given): the INHIBITION is 30.8%. The value for `O=C(NCc1cccs1)[C@H]1CC[C@@H]2[C@@H](CCN2Cc2ccoc2)O1` was -5.31%. Turning to `COc1ccc(-c2ccccc2CN)c(OC)c1`, the INHIBITION came to -58%.

Turning to `CNCC[C@H]1CC(C)(C)Oc2ccc(OC)cc21`, the INHIBITION is 42.6%.

As for `CC(C)C(N)CNS(=O)(=O)Cc1cccc2cccnc12` (stereo not given), the INHIBITION is on record as 24.2%. For the compound `CCN(CC)Cc1ccc(C(=O)N2CCCC2Cn2cc(C)cn2)o1` (stereo not given), the INHIBITION was -4.3%. As to `CCCNC(=O)CSCc1ccc(S(=O)(=O)N(C)C)o1`, the INHIBITION is on record as 53.7%. As to `CNc1cccc(C2CCCN(Cc3ncc[nH]3)C2)n1` (stereo not given), the INHIBITION is listed as 15.9%. For the compound `O=C(c1cnc2c(cnn2C2CCCC2)c1)N1CCN(CCO)CC1`, the INHIBITION stood at 24%. With `O=C(c1ccnn1COc1ccc(Cl)cc1)N1CCSCC1`, the INHIBITION came to 33.4%. Turning to `Cc1cc(C(=O)N2CCCC(c3cc(C(F)(F)F)[nH]n3)C2)[nH]n1` (stereo not given), the INHIBITION is 29.7%. Consider `CCN(Cc1ccccc1)C(=O)CN1CCCC(Cn2cncn2)C1` (stereo not given), for which the INHIBITION was 63.9%. Turning to `CN(C)C(=O)N1CCC2(CC1)C(=O)N(CC1CCOC1)c1ccccc12` (stereo not given), the INHIBITION was found to be 7.5%.

For `Cc1cn2c(n1)CCC(NC(=O)c1[nH]nc(C)c1Br)C2` (stereo not given), the INHIBITION is given as 64.7%. `CCc1noc(-c2cccc(NC(=O)C(C)(C)C)c2)n1`: the INHIBITION was determined as 32.5%. `CCC(CCNCc1cnc(C2CCC2)s1)N1CCCC1=O` (stereo not given): the INHIBITION is reported as 53.4%. In the case of `c1ccc(NCc2cnc3n2CCN(C2CCOC2)CC3)nc1` (stereo not given), the INHIBITION is recorded as 81.2%. Take `CN(Cc1ccccc1)c1ncccc1CNC1CCCC1`: the INHIBITION was 20.4%. Regarding `Cc1cc(N2CCCC(c3n[nH]c4ncccc34)C2)ncn1` (stereo not given), the INHIBITION came out at 26.3%. Regarding `CCOc1ccccc1C(=O)Oc1cc(=O)n2cccc(C)c2n1`, the INHIBITION is 4.35%.

With `NC(=O)CC1CCN(C(=O)NCc2ccccc2-n2cccn2)CC1`, the INHIBITION was 56.3%. As for `CC(C)CN1CCc2[nH]cnc2C12CCN(C(=O)c1cnn(C)c1)CC2`, the INHIBITION was found to be 51.8%.

With `Cc1c(S(=O)(=O)N2CCCC2c2nnc(-c3ccsc3)o2)cnn1C` (stereo not given), the INHIBITION was found to be 0.4%. The value for `CN(C)C(=O)N1C[C@H]2CCC[C@@]2(COc2ccccn2)C1` was -9.67%.

With `O=C(Cc1ccsc1)N1CCC[C@@H]1Cn1c(=O)oc2ccccc21`, the INHIBITION is recorded as 8.2%. On to `O=C(c1ccsc1)N1CCC(c2nnc(C3CC3)o2)CC1`, for which the INHIBITION is 14.3%. `Cc1ccc(Cl)c(NC(=O)NC2(C)CCOC2)c1` (stereo not given): the INHIBITION worked out at 24.8%. With `COc1ccc(C2SCC(=O)Nc3n[nH]cc32)c(OC)c1OC` (stereo not given), the INHIBITION is 32.5%. As for `CCc1ccc(CN2C[C@@H]3OCCN(c4ccnc(N(C)C)n4)[C@@H]3C2)o1`, the INHIBITION is listed as 85.1%. The value for `CCOc1ccccc1C(C(=O)O)N(C)Cc1nnc(C)o1` (stereo not given) was -0.614%; that for `Cc1ccc(N2CCC3(CCCN(C(=O)c4cnccn4)C3)C2)nn1` (stereo not given) was 18.5%; that for `CO[C@H]1CN(C(=O)c2nc(-c3ccccc3)[nH]c2C)CC[C@H]1N` was 5.78%. On to `Cc1nc(CN2CCC(c3nc4cc(Cl)ccc4o3)CC2)oc1C`, for which the INHIBITION was found to be -6.88%.

Turning to `CN(Cc1ncnn1C1Cc2ccccc2C1)C1CCS(=O)(=O)C1` (stereo not given), the INHIBITION was 25.4%. For the compound `O=S(=O)(c1ccccc1)N1CCC[C@]2(C[C@H](OCC3CC3)CO2)C1`, the INHIBITION is listed as 19.4%. As to `CCC(CC)C(=O)n1ccn(S(=O)(=O)c2ccc(C)cc2)c1=O`, the INHIBITION was 14.3%. With `COc1cccc(CCC(=O)N2CCC[C@@H](N)[C@@H]2c2ccccc2F)c1` the figure was 14.4%; with `CCCN1CCC(c2nc3ccc(NCc4cccnc4)cn3n2)CC1`, 52.1%; with `O=C(NCC1CCOCC1)[C@H]1C[C@@H]2CCN(Cc3ccccc3)C[C@H]2O1`, 32.2%. In the case of `Cc1cnc(C(=O)N2CCC3(CC2)C(=O)NCCN3CC(C)C)cn1`, the INHIBITION was determined as 26.5%. On to `Cc1cccc(CN2CCc3onc(Cn4cccc4)c3C2)n1`, for which the INHIBITION is 31.5%.

Regarding `COc1ccc(C2Nc3cc(Cl)ccc3C3=NCCN32)cc1O` (stereo not given), the INHIBITION was 28%. For `CC(C)CN(Cc1ccccn1)Cc1ccccc1C(=O)O`, the INHIBITION was 38.6%. As to `O=C(Nc1ccccc1)N1CC(C(=O)N2CCCC2)C2(CCOCC2)C1` (stereo not given), the INHIBITION was -9.71%. As to `CS(=O)(=O)N1CCOCC12CCN(Cc1ccc(F)cc1)CC2`, the INHIBITION was found to be 57.3%.

Take `NC(=O)c1cccc(CCNC(=O)N2CCCC2)c1`: the INHIBITION is reported as 58.1%. Consider `O=C(Nc1cccnc1)NC(CCCO)c1ccccc1` (stereo not given), for which the INHIBITION amounted to 14.1%. The value for `Cc1ccc(C(=O)N2CCN(Cc3ccccc3)CC2)n1C` was 27.6%. `O=C(Nc1cccc(CNCc2cccs2)c1)C1CC1`: the INHIBITION is given as 20.5%. Consider `Cc1sc(Br)cc1S(=O)(=O)NCCCN`, for which the INHIBITION turned out to be 8.08%. With `C=C(C)COc1ccccc1CNCCc1c[nH]cn1` the figure was 21.7%; with `O=C1CCCN1Cc1ccc(C(=O)N2CCCC2c2cccs2)cc1` (stereo not given), 4.52%; with `CC(O)(CNC(=O)c1cccnc1-n1cccn1)c1ccco1` (stereo not given), 7.39%. For `CC(C)c1nc(CN(C)C(=O)c2ccc3c(c2)OCC(=O)N3)cs1`, the INHIBITION came to -19.9%. Turning to `CCc1nc(C)sc1CN(Cc1ccncc1)C1CCN(C)CC1`, the INHIBITION is 18.8%. Take `CC(=O)N1CCO[C@@H]2CN(Cc3ccccc3Cl)C[C@@H]2C1`: the INHIBITION turned out to be 38.5%. For the compound `O=C(C1CCS(=O)(=O)CC1)N1CCC(c2ccc(F)cc2)C1` (stereo not given), the INHIBITION is -9.51%. Regarding `Cc1ccc(C(=O)NC2CCCN(CC(N)=O)C2)c(=O)[nH]1` (stereo not given), the INHIBITION is listed as 9.63%.

`Cc1c(C(=O)NCC2CCCO2)nnn1-c1cccc2c1CCN(C)C2` (stereo not given): the INHIBITION was found to be 29.2%. The value for `CCCN1CCCn2c(nc(CNC(=O)c3cnoc3C)cc2=O)C1` was 9.63%; that for `Cc1nn(CCC(=O)NC2CCCOC2)c(C)c1C` (stereo not given) was 3.35%.

Take `Fc1ccc(CNCc2nnc3n2CC(C(F)(F)F)CC3)c(F)c1` (stereo not given): the INHIBITION stood at 63%. `CC(C)c1cc(C(=O)N[C@@H]2CC[C@@H](Oc3ccccc3)[C@@H]2O)on1`: the INHIBITION is -10.955%.

In the case of `CCCn1nccc1NC(=O)CN1CCc2cnc(CC)nc2C1`, the INHIBITION came out at 23.6%. Regarding `O=C1CCC2(CCC(NCc3ccoc3)CC2)N1` (stereo not given), the INHIBITION was determined as 2.58%. With `O=C(Nc1nc2c(s1)CNCC2)C1CC1` the figure was 52.7%; with `c1ccc(OCc2nnn3c2CN(c2ncccn2)CCC3)nc1`, 57.1%. Turning to `COc1c(C2CCCN2CC(=O)N(C)c2nccs2)c(C)nn1C` (stereo not given), the INHIBITION came to 8.7%. For `Cc1ccc(C(=O)NCCNCC2CNc3ccnn3C2)cc1` (stereo not given), the INHIBITION is reported as 7.67%. With `Cc1ccc(CN2CCc3ncc(CNS(C)(=O)=O)n3CC2)o1` the figure was 35.1%; with `COc1ccccc1C1CNC(=O)c2nc(-c3ncc[nH]3)[nH]c2C1` (stereo not given), 1.81%; with `Cc1nnc2n1CCN(CCOc1ccc(C(C)(C)C)cc1)C2`, 13.3%. The value for `CC(NC(=O)NCc1cc[nH]n1)c1ccc2c(c1)CCC(=O)N2` (stereo not given) was 51.2%; that for `O=C1NCC2(CCCN(Cc3ccncc3)C2)Oc2ccccc21` (stereo not given) was 36.4%; that for `CCc1ccc(C(=O)N2CCCC3(CCCC(=O)N3C)C2)cc1` (stereo not given) was 30.9%. In the case of `CC(C)CS(=O)(=O)N1C[C@@H]2C[C@H](C(=O)NCc3ccccc3)[C@H](C1)O2`, the INHIBITION is on record as 9.48%. `O=C(CCCc1ccccc1)N1CCCC(n2cncn2)C1` (stereo not given): the INHIBITION is reported as -12.2%. On to `Fc1ccc(CN2CCCC(c3cc4ncccc4[nH]3)C2)cc1` (stereo not given), for which the INHIBITION turned out to be 85.65%. On to `CCN1CCN(C(=O)Cn2nc(C(F)(F)F)c(Br)c2C2CC2)CC1`, for which the INHIBITION stood at 30.8%. `CO[C@@H]1CC[C@@H](NC(=O)CCc2ccc(Cl)cc2)[C@H]1O`: the INHIBITION is 5.35%.

Consider `N#Cc1ccc(CS(=O)(=O)NC(=O)c2ccc(C#N)cc2)cc1`, for which the INHIBITION was -6.52%.

As for `CCN1CCN(C2CCN(Cc3ncc(C(C)(C)C)o3)CC2)C1=O`, the INHIBITION stood at 42%. With `Cc1ccc(C(C(=O)N(C)CCc2cn[nH]c2)N(C)C)cc1` (stereo not given), the INHIBITION was determined as 51.1%. In the case of `COC[C@@]12CC[C@@H](N3CCOCC3)C[C@H]1CCN(c1ncccc1C)C2`, the INHIBITION turned out to be 45.8%. On to `CC(=O)N1CCN(CCCOc2ccccc2F)CC(C(N)=O)C1` (stereo not given), for which the INHIBITION amounted to 46%. On to `Cc1ccc(C(=O)N2CC[C@H]3[C@H]2CCN3CC2CCOCC2)cn1`, for which the INHIBITION is recorded as 57.9%. As for `COC(=O)CC(C)(C)CC(=O)N1CCC(C(F)(F)F)CC1`, the INHIBITION is 24.6%. With `CN(C)C(=O)CO[C@H]1CN(Cc2cccc(C#N)c2)[C@@H]2COC[C@H]12`, the INHIBITION is 7.31%.
